In PubChem BioAssay AID1159580 (chemical genetic matrix, 2015):
Out of some 5,500 compounds screened, about 2,000 (36%) were called active. Roughly 18% stayed inconclusive and do not appear here. Rule as the data show it: active = normalized growth mostly below about 0.91 (no sharp cut-off); inconclusive = no clear call, values can overlap the other calls; inactive = mostly above about 0.92. Some of the results follow.

Test: chemical genetic growth profiling, strain panel (AID 1159580);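 also: tested at 20 µM; growth read once vehicle control cultures reached saturation at 30 °C; 1 = growth at the plate median or of vehicle wells; lower values mean less growth of the strain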
Settings: growth OD

Measured: normalized growth

CC(C)CCCC(C)C1CCC2C3=CC[C@H]4C[C@@H](O)CC[C@]4(C)C3CC[C@@]21C (some centres not stated)
inactive: S. cerevisiae deletion strains, locus YJR066W, strain TOR1, stronger effect = lower value 0.943 | S. cerevisiae deletion strains, locus YJR075W, strain HOC1, stronger effect = lower value 0.995 | S. cerevisiae deletion strains, locus YKL009W, strain mrt4, stronger effect = lower value 0.997 | S. cerevisiae deletion strains, locus YKL068W, stronger effect = lower value 1 | S. cerevisiae deletion strains, locus YKL085W, strain MDH1 (second series), stronger effect = lower value 0.988 | S. cerevisiae deletion strains, locus YKL085W, strain MDH1, stronger effect = lower value 0.988 | S. cerevisiae deletion strains, locus YKL160W, strain elf1, stronger effect = lower value 0.964 | S. cerevisiae deletion strains, locus YKR001C, strain vps1, stronger effect = lower value 0.983 | S. cerevisiae deletion strains, locus YKR026C, strain gcn3, stronger effect = lower value 0.999 | S. cerevisiae deletion strains, locus YKR091W, strain srl3, stronger effect = lower value 0.967 | S. cerevisiae deletion strains, locus YLL001W, strain dnm1, stronger effect = lower value 0.988 | S. cerevisiae deletion strains, locus YLL026W, stronger effect = lower value 0.988 | S. cerevisiae deletion strains, locus YLL041C, strain sdh2, stronger effect = lower value 0.975 | S. cerevisiae deletion strains, locus YLR027C, strain aat2, stronger effect = lower value 0.982 | S. cerevisiae deletion strains, locus YLR039C, strain RIC1, stronger effect = lower value 0.828 | S. cerevisiae deletion strains, locus YLR058C, strain SHM2, stronger effect = lower value 1.02 | S. cerevisiae deletion strains, locus YLR102C, strain apc9, stronger effect = lower value 0.99 | S. cerevisiae deletion strains, locus YLR113W, strain HOG1, stronger effect = lower value 1.03 | S. cerevisiae deletion strains, locus YLR221C, strain rsa3, stronger effect = lower value 0.946 | S. cerevisiae deletion strains, locus YLR258W, strain gsy2, stronger effect = lower value 1 | S. cerevisiae deletion strains, locus YLR262C, strain YPT6 (second series), stronger effect = lower value 0.859 | S. cerevisiae deletion strains, locus YLR262C, strain YPT6, stronger effect = lower value 0.816 | S. cerevisiae deletion strains, locus YLR268W, strain sec22, stronger effect = lower value 0.978 | S. cerevisiae deletion strains, locus YLR320W, strain mms22, stronger effect = lower value 0.952 | S. cerevisiae deletion strains, locus YLR330W, strain CHS5, stronger effect = lower value 1.04 | S. cerevisiae deletion strains, locus YLR342W, strain FKS1 (second series), stronger effect = lower value 1.04 | S. cerevisiae deletion strains, locus YLR342W, strain FKS1, stronger effect = lower value 0.994 | S. cerevisiae deletion strains, locus YLR357W, strain rsc2, stronger effect = lower value 1.04 | S. cerevisiae deletion strains, locus YLR370C, strain arc18, stronger effect = lower value 0.964 | S. cerevisiae deletion strains, locus YLR371W, strain rom2, stronger effect = lower value 0.998 | S. cerevisiae deletion strains, locus YLR384C, strain iki3, stronger effect = lower value 0.985 | S. cerevisiae deletion strains, locus YLR418C, strain cdc73, stronger effect = lower value 0.943 | S. cerevisiae deletion strains, locus YML016C, strain PPZ1, stronger effect = lower value 1.01 | S. cerevisiae deletion strains, locus YML032C, strain rad52, stronger effect = lower value 1 | S. cerevisiae deletion strains, locus YML120C, strain ndi1, stronger effect = lower value 0.965 | S. cerevisiae deletion strains, locus YML124C, strain tub3, stronger effect = lower value 0.996 | S. cerevisiae deletion strains, locus YMR058W, strain fet3, stronger effect = lower value 0.965 | S. cerevisiae deletion strains, locus YMR078C, strain ctf18, stronger effect = lower value 0.989 | S. cerevisiae deletion strains, locus YMR125W, strain sto1, stronger effect = lower value 1 | S. cerevisiae deletion strains, locus YMR129W, stronger effect = lower value 0.992 | S. cerevisiae deletion strains, locus YMR205C, strain PFK2, stronger effect = lower value 1 | S. cerevisiae deletion strains, locus YMR223W, strain ubp8, stronger effect = lower value 0.99 | S. cerevisiae deletion strains, locus YMR231W, strain pep5, stronger effect = lower value 0.991 | S. cerevisiae deletion strains, locus YMR263W, strain SAP30, stronger effect = lower value 1.03 | S. cerevisiae deletion strains, locus YMR307W, strain GAS1, stronger effect = lower value 1.05 | S. cerevisiae deletion strains, locus YNL067W, strain RPL9B, stronger effect = lower value 0.991 | S. cerevisiae deletion strains, locus YNL071W, strain lat1, stronger effect = lower value 0.932 | S. cerevisiae deletion strains, locus YNL183C, strain NPR1, stronger effect = lower value 0.939 | S. cerevisiae deletion strains, locus YNL209W, strain ssb2, stronger effect = lower value 0.987 | S. cerevisiae deletion strains, locus YNL233W, strain BNI4, stronger effect = lower value 0.984 | S. cerevisiae deletion strains, locus YNL248C, strain rpa49, stronger effect = lower value 0.922 | S. cerevisiae deletion strains, locus YNL250W, strain rad50, stronger effect = lower value 0.999 | S. cerevisiae deletion strains, locus YNL271C, strain bni1, stronger effect = lower value 0.994 | S. cerevisiae deletion strains, locus YNL298W, strain CLA4, stronger effect = lower value 0.985 | S. cerevisiae deletion strains, locus YNL307C, strain MCK1, stronger effect = lower value 0.996 | S. cerevisiae deletion strains, locus YNL322C, strain KRE1 (second series), stronger effect = lower value 0.98 | S. cerevisiae deletion strains, locus YNR049C, strain mso1, stronger effect = lower value 0.982 | S. cerevisiae deletion strains, locus YNR052C, strain pop2, stronger effect = lower value 0.984 | S. cerevisiae deletion strains, locus YOL012C, strain htz1 0.805 | S. cerevisiae deletion strains, locus YOL147C, strain pex11, stronger effect = lower value 0.994 | S. cerevisiae deletion strains, locus YOR001W, strain rrp6, stronger effect = lower value 0.946 | S. cerevisiae deletion strains, locus YOR061W, strain CKA2, stronger effect = lower value 1.01 | S. cerevisiae deletion strains, locus YOR069W, strain VPS5, stronger effect = lower value 1.01 | S. cerevisiae deletion strains, locus YOR070C, strain gyp1, stronger effect = lower value 0.985 | S. cerevisiae deletion strains, locus YOR080W, strain dia2, stronger effect = lower value 0.981 | S. cerevisiae deletion strains, locus YOR083W, strain WHI5, stronger effect = lower value 0.947 | S. cerevisiae deletion strains, locus YOR106W, strain vam3, stronger effect = lower value 0.935 | S. cerevisiae deletion strains, locus YOR136W, strain idh2, stronger effect = lower value 0.993 | S. cerevisiae deletion strains, locus YOR144C, strain elg1, stronger effect = lower value 0.998 | S. cerevisiae deletion strains, locus YOR184W, strain ser1, stronger effect = lower value 0.969 | S. cerevisiae deletion strains, locus YOR231W, strain MKK1, stronger effect = lower value 0.976 | S. cerevisiae deletion strains, locus YOR265W, strain rbl2, stronger effect = lower value 0.985 | S. cerevisiae deletion strains, locus YOR270C, strain vph1, stronger effect = lower value 0.794 | S. cerevisiae deletion strains, locus YOR290C, strain snf2, stronger effect = lower value 1.01 | S. cerevisiae deletion strains, locus YOR316C, strain cot1, stronger effect = lower value 0.988 | S. cerevisiae deletion strains, locus YPL051W, strain arl3, stronger effect = lower value 0.951 | S. cerevisiae deletion strains, locus YPL078C, strain atp4, stronger effect = lower value 0.925 | S. cerevisiae deletion strains, locus YPL106C, strain sse1, stronger effect = lower value 1.03 | S. cerevisiae deletion strains, locus YPL240C, strain hsp82, stronger effect = lower value 0.97 | S. cerevisiae deletion strains, locus YPL241C, strain CIN2, stronger effect = lower value 1.01 | S. cerevisiae deletion strains, locus YPL256C, strain CLN2, stronger effect = lower value 1 | S. cerevisiae deletion strains, locus YPR119W, strain clb2, stronger effect = lower value 0.99 | S. cerevisiae deletion strains, locus YPR141C, strain kar3, stronger effect = lower value 0.994 | S. cerevisiae deletion strains, locus YPR163C, strain tif3, stronger effect = lower value 0.994 | S. cerevisiae deletion strains, locus YPR167C, strain met16, stronger effect = lower value 1.01 | S. cerevisiae deletion strains, strain wtn01, stronger effect = lower value 0.97 | S. cerevisiae strains, strain wild type, stronger effect = lower value 1.04
